Among all 320,000 compounds or so, about 2,100 (0.66%) were called active. Not shown: some 53% with an inconclusive outcome. The call rests on the fitted dose curve; in most records, active means well fitted inhibition curve with a large enough effect in the signal ratio, with a control signal flat (not every such curve was filed as active); inconclusive means small, poorly fitted or top-dose-only effect, or effect the other way, or a change in a side signal; inactive means flat fitted curve, though single readings scatter; the % refers to the signal ratio. The sample as a whole holds a higher share of actives than the screen did.
Experiment: qHTS Assay for Lipid Storage Modulators in Drosophila S3 Cells;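 on cell number change: cells counted by Cell Tracker Red CMTPX staining in the red channel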; on lipid storage change, negative = inhibition: on the % scale 0 is the no-effect control and ±100 the full control effect
Details: BODIPY lipid droplet fluorescence, 18-24 h, cells fed with added oleic acid; cell number change: measured here: cell count max response; series mostly up to 46.1 µM; lipid storage change, negative = inhibition: at the top concentration
Description: NIH Molecular Libraries Probe Production Centers Network [MLPCN] NIH Chemical Genomics Center [NCGC] MLPCN Grant: 1 R03 MH085686-01 Assay Submitter (PI): Beller, Mathias; Max-Planck-Institut fur Biophysikalische Chemie NCGC Assay Overview: Storing lipids as a reservoir for energy or the anabolism of elementary metabolites is a common feature of probably all cells and is conserved from bacteria to humans. The universal cellular lipid storage organelle is the so-called lipid storage droplet (LD). Although ubiquitous, LDs share a simple structure composed of a hydrophobic core that harbors the storage lipids, which is shielded by a droplet-specific phospholipid monolayer to which proteins are attached. The current model of LD biogenesis involves an incorporation of the lipid core into the membrane leaflets of the endoplasmic reticulum (ER) followed by a subsequent budding-like maturation of a LD, which ultimately pinches off. Once released, LD volume can increase by localized lipogenesis or fusion of existing droplet. Storage lipids are re-mobilized enzymatically by lipase activity. Lipase regulation in the adipocyte is heavily studied and involves multiple components including catecholamine signaling, the LD-associated proteins Perilipin and comparative gene identification (CGI-58) and at least two lipases named hormone sensitive lipase (HSL) and adipocyte triglyceride lipase (ATGL). LD regulation outside of the adipocyte is poorly understood and only few components are known. However, there is an urgent need to learn more about ectopic fat depots as mislocalized storage of lipids, for example in the liver or muscle, is an eminent health problem associated with insulin resistance or the metabolic syndrome. We developed a laser-scanning cytometer assay to enable 1,536-well screening and combined the results of the small molecules screen with an RNAi database based on lipid storage.
Triacsin C (Sigma-Aldrich T-4540), an inhibitor of long-chain fatty acyl CoA synthetase that blocks synthesis of triglycerides, was used as a positive control for lipid under-storage. A total of 23 nL of compound solution of different concentrations were transferred to the assay plates using a Kalypsys pin tool equipped with a 1,536-pin array containing 10-nL slotted pins (FP1S10, 0.457-mm diameter, 50.8 mm long; V&P Scientific). One microliter of oleic acid (400 uM) was added, and the plate was lidded with stainless steel rubber gasket lined lids containing pinholes. […] Fluorescence was detected by excitation of the fluorophores with a 488-nm laser on an Acumen Explorer (TTP Lab Tech). The total intensity in channel 2 (500-530 nm) reflected lipid droplet accumulation. Cells were detected using channel 3 (575-640 nm) with 5-um width and 100-um depth filters. The ratio of the number of objects in PMT channel 2 over the number of objects in PMT channel 3 was also calculated. Percent activity was computed relative to an internal control (100% inhibited lipid droplet deposition due to the presence of 20 uM Triacsin C), which was added to 32 wells/plate.
Potency means the concentration at half of the fitted maximal effect.

Row | Structure (SMILES) | lipid storage change, negative = inhibition | cell number change [%] | Potency | outcome
1 | CCOc1ccccc1NC(=O)C(c1ccccc1)N1CCN(C(=O)c2ccco2)CC1 (stereo not given) | 9.01% (inactive) | -20.1 |  | 
2 | CC(=O)N1CCc2cc(Br)cc(S(=O)(=O)N3CCCCC3)c21 |  | -26.2 |  | inactive
3 | Cc1cccc(N2CCN(C(=O)C3(S(=O)(=O)c4ccc(Cl)cc4)CC3)CC2)c1C | 8.29% (inactive) | 0.245 |  | 
4 | Cc1noc(NS(=O)(=O)c2ccc(NC(=O)CCn3c(=O)oc4ccccc43)cc2)c1C | 9.9% (inactive) |  |  | 
5 | Cc1cccc(C)c1OCc1nnc(SCC(=O)Nc2ccccc2F)o1 | 29.6% (inactive) | -7.4 |  | 
6 | C=CCn1c(=N)n(CC(=O)OCC)c2ccccc21 | -3.21% (inactive) | 2.48 |  | 
7 | CC(=O)c1cccc(NC(=O)c2ccccc2OCc2ccc(F)cc2)c1 |  | 17.5 |  | inactive
8 | CCSc1nnc(NC(=O)CSc2nnc(-c3c[nH]c4ccccc34)n2C)s1 |  | -1.84 | 2.06 µM (active) | 
9 | COC(=O)[C@@H](NC(=O)Nc1cccc(OC)c1)C(C)C | -16.2% (inactive) | -18 |  | 
10 | CC(=O)c1c(C)[nH]c(C(=O)OCCCCN2C(=O)c3ccccc3C2=O)c1C |  | -18.3 | 0.58 µM (active) | 
11 | Cc1ccc2nc(SCC(=O)Nc3cccc(F)c3)nc(=O)n2c1 |  | 1.08 | 4.11 µM (active) | 
12 | Cc1ccc(O)c(NC(=O)CN(C)S(=O)(=O)c2ccc(Cl)cc2)c1 | -11.4% (inactive) | 2.51 |  | 
13 | COc1cc(/C=C/C(=O)NC(C)(C)C)ccc1OCc1ccccc1 |  | -27.6 | 29.1 µM (active) | 
14 | Cc1ccc(C)c(-n2c(SCC(=O)O)nc3sc4c(c3c2=O)CCCC4)c1 |  | 13 | 0.116 µM (active) | 
15 | CC(C)(C)NC(=O)COC(=O)c1cc(S(=O)(=O)N2CCCCC2)ccc1N1CCOCC1 | -8.17% (inactive) |  |  | 
16 | CCCCC(CCC(=O)O)(C(=O)OCC)c1csc(Nc2ccccc2)n1 (stereo not given) | 9.89% (inactive) | 0.537 |  | 
17 | O=C(c1ccco1)N1CCN(c2cc(=O)n(-c3ccc(Cl)cc3)c(=O)[nH]2)CC1 | -21.2% (inactive) |  |  | 
18 | CSc1cccc(NC(=O)C(C)NS(=O)(=O)c2ccc(F)cc2)c1 (stereo not given) |  |  |  | inactive
19 | CC(C)NCC(O)COCCOc1ccc(Br)cc1 (stereo not given) | 0.83% (inactive) | 23.8 |  | 
20 | Cc1cc(C)c(NC2=NS(=O)(=O)c3ccccc32)c(C)c1 |  |  | 16.4 µM (active) | 
21 | COc1cccc2cc(C(=O)OCc3ccccc3)c(=O)oc12 |  | -24.9 | 1.46 µM (active) | 
22 | CCS(=O)(=O)c1nc(S(=O)(=O)c2ccc(C)cc2)c(NCCN2CCOCC2)s1 | -20.7% (inactive) |  |  | 
23 | COc1ccc2[nH]cc(CCNC(=O)C3CCCCC3)c2c1 | -9.93% (inactive) | -11.3 |  | 
24 | Nn1c(SCC(=O)Nc2ccc3c(c2)OCO3)nnc1-c1cccc(Cl)c1 | -0.669% (inactive) | 0.909 |  | 
25 | NC(=O)COc1c(-c2ccccc2)oc2ccccc2c1=O | 28.7% (inactive) | 0.203 |  | 

Row | Structure (SMILES) | lipid storage change, negative = inhibition | cell number change [%] | Potency | outcome
26 | C/C(N)=C(/C#N)C(=O)CSc1nnc(-c2ccc3c(c2)OCO3)o1 |  | 22.5 |  | inactive
27 | CS(=O)(=O)N(CC(=O)NCC1CCCO1)c1cccc(Cl)c1 (stereo not given) | -1.35% (inactive) |  |  | 
28 | CCn1cc(CN2CCC(n3nccc3NC(=O)c3ccc(OC)cc3)CC2)cn1 |  | -5.94 |  | inactive
29 | COCCN1Cc2cccc(C(=O)NC(C)CCc3ccco3)c2C1=O (stereo not given) | 7.18% (inactive) | 4.03 |  | 
30 | COC(=O)c1cc(OC)c(OC)cc1NC(=S)NC(=O)c1ccco1 |  | -15.6 | 18.4 µM (active) | 
31 | O=C(CC1Sc2ccccc2NC1=O)NCc1ccccc1 (stereo not given) | 9.46% (inactive) | 0.893 |  | 
32 | CCOC(=O)C1=C(CN2CCSCC2)NC(=O)NC1c1cccc([N+](=O)[O-])c1 (stereo not given) | 7.96% (inactive) | -8.36 |  | 
33 | COCC(=O)Nc1ccc(Br)c(C)c1 | 14.1% [at 9.22 µM] (inactive) | 9.41 |  | 
34 | COc1ccccc1CN1CCCC(C(=O)N2CCCCC2)C1 (stereo not given) | -23.1% (inactive) | -12.4 |  | 
35 | Cc1cccc(C(=O)Nc2sc3c(c2C#N)CCCCC3)c1 | -3.22% (inactive) | -20.2 |  | 
36 | COc1ccc(CNC2c3ccccc3-c3ccccc32)cc1OC |  | 14.9 | 3.66 µM (active) | 
37 | COC(=O)c1c(NC(=O)CCl)sc(C(=O)N2CCOCC2)c1C |  | -18.1 | 0.651 µM (active) | 
38 | COc1ccc(NC(=O)CC2C(=O)N(C)C(=S)N2Cc2ccc3c(c2)OCO3)cc1 (stereo not given) | -26.7% (inactive) | 20 |  | 
39 | O=C(NCc1ccco1)C1CCCN1C(=O)Nc1cccc(Cl)c1 (stereo not given) | 10.9% (inactive) | 3.19 |  | 
40 | CC(=O)N1CCc2cc(Br)cc(S(=O)(=O)NCCCN3CCCC(C)C3)c21 (stereo not given) | 6.45% (inactive) | -1.7 |  | 
41 | CCN(c1ccccc1)S(=O)(=O)c1ccc(OC)c(NC(=O)CN2C(=O)NC(C)(C)C2=O)c1 | 9.62% (inactive) | -3.73 |  | 
42 | CCc1c(C)sc(NC(=O)c2cccs2)c1C#N | -1.11% (inactive) | -15.6 |  | 
43 | CCOc1ccc(C=NC23CN4CN(CN(C4)C2)C3)cc1 | -12.4% (inactive) | 8.43 |  | 
44 | C=CCN(C(=O)c1csnn1)C(C(=O)NC1CCCCC1)c1ccc(F)cc1 (stereo not given) |  | 11.7 |  | inactive
45 | Cc1ccc(N2CCN(S(=O)(=O)N3CCCCC3)CC2)c(C)c1 | -0.445% (inactive) | 18.1 |  | 
46 | COc1cccc(NC(=S)N2CCN(C(c3ccccc3)c3ccccc3)CC2)c1 | 17% (inactive) |  |  | 
47 | Cn1cnnc1SCC(=O)Nc1ccc(F)cc1F | 16% (inactive) | -0.713 |  | 
48 | COc1ccc(NC(=O)N2CCCC(CCC(=O)N(C)CCc3ccccn3)C2)cc1 (stereo not given) | 3.61% (inactive) | -4.81 |  | 
49 | COc1ccccc1NS(=O)(=O)c1ccc2oc(=S)[nH]c2c1 | 0.324% (inactive) | 9.13 |  | 

Reference: PubChem BioAssay AID2685 (National Center for Advancing Translational Sciences (NCATS), 2010)
